Measurements as given in the supplement of paper PMC9694430.

Experiments:
Assay in all cases: thermal shift delta Tm vs DMSO control; higher = stronger stabilization (binding)
Settings in all cases: 12.5 µM; protein concentration 2 µM
LOC_OS02G45750-cb003 = test system: LOC_OS02G45750-cb003
Summary of the method: (§1)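 Rice kinase domain constructs were expressed in E. coli, purified, and tested by differential scanning fluorimetry with compound added in DMSO. Each well of a 96-well plate held 19.5 μl of 2 μM kinase in 100 mM potassium phosphate pH 7.5, 150 mM NaCl, 10% glycerol and 5 × SYPRO Orange, and fluorescence was read from 25°C to 95°C at 0.05°C/s. The melting temperature shift is the mean of triplicates, taken against protein with DMSO alone after Boltzmann fitting.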

LOC_OS02G54510-cb004 = test system: LOC_OS02G54510-cb004
Summary of the method: as §1

LOC_OS03G04050-cb001 = test system: LOC_OS03G04050-cb001
Summary of the method: as §1

LOC_OS03G12390-cb001 = test system: LOC_OS03G12390-cb001
Summary of the method: as §1

LOC_OS03G27990-cb004 = test system: LOC_OS03G27990-cb004
Summary of the method: as §1

LOC_OS03G50450-cb001 = test system: LOC_OS03G50450-cb001
Summary of the method: as §1

LOC_OS03G50810-cb003 = test system: LOC_OS03G50810-cb003
Summary of the method: as §1

LOC_OS04G35114-cb001 = test system: LOC_OS04G35114-cb001
Summary of the method: as §1

LOC_OS04G38480-cb003 = test system: T1, LOC_OS04G38480-cb003
T1 sequence (whole entry): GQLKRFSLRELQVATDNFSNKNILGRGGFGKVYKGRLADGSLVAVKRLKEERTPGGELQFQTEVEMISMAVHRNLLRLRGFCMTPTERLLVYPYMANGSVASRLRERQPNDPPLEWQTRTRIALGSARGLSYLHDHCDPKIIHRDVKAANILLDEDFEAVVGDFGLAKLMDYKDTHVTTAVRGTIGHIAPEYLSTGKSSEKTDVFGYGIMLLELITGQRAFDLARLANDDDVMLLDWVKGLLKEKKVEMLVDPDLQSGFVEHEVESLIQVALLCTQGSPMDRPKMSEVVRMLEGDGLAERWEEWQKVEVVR
Summary of the method: as §1

LOC_OS04G41100-cb001 = test system: T2, LOC_OS04G41100-cb001
T2 sequence (whole entry): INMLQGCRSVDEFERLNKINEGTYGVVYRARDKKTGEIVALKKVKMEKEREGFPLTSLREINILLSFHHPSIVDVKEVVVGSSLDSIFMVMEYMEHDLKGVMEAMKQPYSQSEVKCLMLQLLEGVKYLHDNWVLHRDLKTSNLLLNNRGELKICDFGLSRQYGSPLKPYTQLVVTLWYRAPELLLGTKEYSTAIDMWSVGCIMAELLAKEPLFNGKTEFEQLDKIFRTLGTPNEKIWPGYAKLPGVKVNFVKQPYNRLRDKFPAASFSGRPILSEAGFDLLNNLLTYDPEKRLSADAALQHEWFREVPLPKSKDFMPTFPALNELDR
Summary of the method: as §1

LOC_OS04G57630-cb004 = test system: LOC_OS04G57630-cb004
Summary of the method: as §1

LOC_OS05G07850-cb002 = test system: LOC_OS05G07850-cb002
Summary of the method: as §1

LOC_OS05G16824-cb004 = test system: LOC_OS05G16824-cb004
Summary of the method: as §1

LOC_OS05G28520-cb001 = test system: LOC_OS05G28520-cb001
Summary of the method: as §1

LOC_OS05G30820-cb001 = test system: LOC_OS05G30820-cb001
Summary of the method: as §1

LOC_OS05G43570-cb004 = test system: LOC_OS05G43570-cb004
Summary of the method: as §1

LOC_OS06G16330-cb003 = test system: LOC_OS06G16330-cb003
Chain of LOC_OS06G16330-cb003 (as listed by the source): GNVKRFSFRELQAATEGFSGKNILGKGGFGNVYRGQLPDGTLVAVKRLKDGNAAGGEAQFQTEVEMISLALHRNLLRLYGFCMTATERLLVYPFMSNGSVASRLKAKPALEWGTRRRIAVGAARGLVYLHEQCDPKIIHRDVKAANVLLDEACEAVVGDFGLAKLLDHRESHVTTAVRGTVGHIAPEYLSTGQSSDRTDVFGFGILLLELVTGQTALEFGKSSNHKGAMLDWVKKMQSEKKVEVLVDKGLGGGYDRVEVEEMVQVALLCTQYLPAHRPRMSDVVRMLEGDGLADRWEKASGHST
Summary of the method: as §1

LOC_OS06G22820-cb001 = test system: T3, LOC_OS06G22820-cb001
T3 sequence (whole entry): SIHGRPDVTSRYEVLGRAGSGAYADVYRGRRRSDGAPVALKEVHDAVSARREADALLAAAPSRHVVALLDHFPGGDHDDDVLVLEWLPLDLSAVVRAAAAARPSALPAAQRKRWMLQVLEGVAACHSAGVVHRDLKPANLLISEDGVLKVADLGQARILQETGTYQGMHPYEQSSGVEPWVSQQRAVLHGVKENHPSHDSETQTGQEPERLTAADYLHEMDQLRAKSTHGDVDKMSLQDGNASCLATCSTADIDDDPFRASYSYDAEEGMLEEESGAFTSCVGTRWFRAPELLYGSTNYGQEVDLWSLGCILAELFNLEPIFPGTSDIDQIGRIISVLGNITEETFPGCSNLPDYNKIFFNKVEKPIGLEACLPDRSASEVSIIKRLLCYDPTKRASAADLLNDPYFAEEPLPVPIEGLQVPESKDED
Summary of the method: as §1

LOC_OS07G06570-cb004 = test system: LOC_OS07G06570-cb004
Summary of the method: as §1

LOC_OS07G07230-cb001 = test system: LOC_OS07G07230-cb001
Summary of the method: as §1

Compound | thermal shift delta Tm (LOC_OS02G45750-cb003) [°C] | thermal shift delta Tm (LOC_OS02G54510-cb004) [°C] | thermal shift delta Tm (LOC_OS03G04050-cb001) [°C] | thermal shift delta Tm (LOC_OS03G12390-cb001) [°C] | thermal shift delta Tm (LOC_OS03G27990-cb004) [°C] | thermal shift delta Tm (LOC_OS03G50450-cb001) [°C] | thermal shift delta Tm (LOC_OS03G50810-cb003) [°C] | thermal shift delta Tm (LOC_OS04G35114-cb001) [°C] | thermal shift delta Tm (LOC_OS04G38480-cb003) [°C] | thermal shift delta Tm (LOC_OS04G41100-cb001) [°C] | thermal shift delta Tm (LOC_OS04G57630-cb004) [°C] | thermal shift delta Tm (LOC_OS05G07850-cb002) [°C] | thermal shift delta Tm (LOC_OS05G16824-cb004) [°C] | thermal shift delta Tm (LOC_OS05G28520-cb001) [°C] | thermal shift delta Tm (LOC_OS05G30820-cb001) [°C] | thermal shift delta Tm (LOC_OS05G43570-cb004) [°C] | thermal shift delta Tm (LOC_OS06G16330-cb003) [°C] | thermal shift delta Tm (LOC_OS06G22820-cb001) [°C] | thermal shift delta Tm (LOC_OS07G06570-cb004) [°C] | thermal shift delta Tm (LOC_OS07G07230-cb001) [°C]
O=C(/C=C/c1ccc2ccccc2n1)c1ccncc1 | 4.53 | -0.52 | 0.27 | -1.09 | 0.7 | 0.7 | 0.37 | 4.4 | 4.06 | 2.67 | 3.08 | 9.31 | 4.2 | 0.46 | 0.47 | 0.37 | 1.41 | 0.76 | 0.69 | 0.31
COc1cc2nccc(Oc3ccc(NC(=O)C4(C(=O)Nc5ccc(F)cc5)CC4)cc3)c2cc1OC | 1.97 | 1.19 | 0.5 | 0.4 | 0.27 | 0.3 | 0.76 | 1.45 | 2.61 | 0.93 | 2.62 | 12.8 | 3.14 | 7.75 | 0.54 | 0.51 | 5.17 | 1.2 | 0.82 | 0.35
NC(=O)c1ccc(N(C(N)=O)c2c(F)cccc2F)nc1-c1ccc(F)cc1F | -0.83 | -0.06 | 0.39 | -0.04 | 0.18 | 0.14 | 0.25 | 0.57 | -0.04 | 0.38 | 0.21 | -0.33 | -5.64 | 0.58 | 0.41 | 0.22 | -0.58 | 0.8 | 1.05 | 0.18
c1cn2cc(-c3ccc4cn[nH]c4c3)nc(Nc3ccc(N4CCOCC4)cc3)c2n1 [Entospletinib (GS-9973)] | 0.66 | 1.02 | 0.92 | 3.99 | 1.72 | 4.22 | 2.13 | 2.13 | 2.56 | 1.01 | 0.36 | 7.87 | 0.89 | 1.02 | 0.84 | 0.74 | 9.22 | 0.27 | 1.71 | 0.6
Cc1c(C(=O)N2CCOc3ccc(-c4ccc(N)nc4)cc3C2)ccc(S(C)(=O)=O)c1F | 0.79 | 0.21 | 0.5 | 0.38 | 0.27 | 0.12 | 0.24 | 0.73 | 0.22 | 0.43 | 0.14 | 0.91 | -4.24 | 0.33 | 0.36 | 0.13 | 1.82 | 0.73 | 0.94 | 0.23
Cc1ccc(NC(=O)c2ccc(CN3CCN(C)CC3)cc2)cc1Nc1nc(-c2cccnc2)cs1 [Masitinib (AB1010)] | 0.39 | 0.33 | 0.47 | 0.28 | 0.29 | 0.58 | 0.26 | 0.04 | 0.69 | 0.53 | -0.19 | 0.62 | -4.62 | 0.59 | 0.34 | 0.52 | -0.18 | 0.52 | 0.98 | 0.23
COCCOc1ccc2c(c1)ncn2-c1ccc2cccc(N3CCC(N)CC3)c2n1 | 16.5 | 0.43 | 0.25 | 1.73 | 6.71 | 0.27 | 8.81 | 10 | 2.9 | 0.51 | 6.59 | 16.7 | 12.6 | -0.07 | 1.5 | 0.49 | 7.19 | 0.77 | 1.03 | 0.19
CC(C)CC(NC(=O)C(Cc1ccccc1)NC(=O)C(CCC(N)=O)NC(=O)C(Cc1ccc(O)cc1)NC(=O)C(C)NC(=O)CNC(=O)C(CCCCN)NC(=O)C(Cc1c[nH]c2ccccc12)NC(=O)C(NC(=O)C(Cc1c[nH]c2ccccc12)NC(=O)C(CCCCN)NC(=O)CNC(=O)C(CC(N)=O)NC(=O)C(CCC(=O)O)NC(=O)C(Cc1c[nH]c2ccccc12)NC(=O)C(NC(=O)C(Cc1c[nH]c2ccccc12)NC(=O)C(CO)NC(=O)CNC(=O)C1CCCN1C(=O)C(Cc1c[nH]c2ccccc12)NC(=O)C(CCC(N)=O)NC(=O)C(Cc1ccccc1)NC(=O)CNC(=O)C(N)Cc1c[nH]cn1)C(C)O)C(C)O)C(=O)NC(CCCCN)C(=O)NCC(=O)NCC(=O)NCC(=O)NCC(=O)NC(CO)C(=O)NC(CCCNC(=N)N)C(=O)NC(CCCNC(=N)N)C(=O)NC(CCCNC(=N)N)C(=O)NC(CCCNC(=N)N)C(=O)NC(CCCNC(=N)N)C(=O)NC(CCCNC(=N)N)C(=O)NC(CCCNC(=N)N)C(=O)NC(CCCNC(=N)N)C(=O)NC(CCCNC(=N)N)C(=O)O (stereo not given) | 0.69 | 0.13 | 0.6 | -3.52 | -3.62 | 0.05 | -1.39 | 0.3 | 4.04 | 0.4 | 0.42 | 3.56 | 2.71 | 0.07 | 0.42 | 1.33 | 0.39 | 1.2 | 0.27 | 0.04
C=CC(=O)Nc1cccc(Nc2nc(Nc3ccc(NC4CN(CCF)C4)cc3OC)ncc2C(F)(F)F)c1 | 0.83 | 0.67 | 0.56 | 8.48 | 0.5 | 0.39 | 1.26 | 0.98 | 0.06 | 0.29 | 0.41 | 6.71 | 1.25 | 0.72 | 0.43 | 0.24 | -0.88 | 0.16 | 1.07 | 0.62
N#Cc1ccc2[nH]c(O)c(-c3ccc(CN4CCOCC4)cn3)c2c1 | 1.77 | -0.01 | 0.4 | 2.43 | 0.48 | 0.53 | 1.1 | 1.83 | -0.4 | 2.66 | 0.29 | 2.86 | 1.38 | 0.81 | 0.35 | 0.3 | -0.35 | 0.74 | 1.19 | 0.07
CC(C)c1c2cc(-c3ccnc(NC4CCC(NC5CCOCC5)CC4)n3)ccc2nn1C (stereo not given) | 1.08 | 0.06 | 0.41 | 0.78 | 0.18 | 0.03 | 1.01 | 2.72 | 0.69 | 6.52 | 1.43 | 6.4 | -6.14 | 0.56 | 0.45 | 0.57 | 3.01 | 0.19 | 1.62 | 0.55
CO[C@H]1C[C@@H]2CC[C@@H](C)[C@@](O)(O2)C(=O)C(=O)N2CCCC[C@H]2C(=O)O[C@H]([C@H](C)C[C@@H]2CC[C@@H](OP(C)(C)=O)[C@H](OC)C2)CC(=O)[C@H](C)/C=C(\C)[C@@H](O)[C@@H](OC)C(=O)[C@H](C)C[C@H](C)/C=C/C=C/C=C/1C [Ridaforolimus (Deforolimus, MK-8669)] | 0.46 | -0.33 | 0.25 | 0.04 | 0.01 | -0.11 | -0.15 | 0.34 | 0.98 | 0.85 | -0.31 | 0.02 | -1.14 | 0.42 | 0.41 | 0.24 | -0.22 | 0.77 | 1.03 | 0.31
